Screens: PubChem, Johns Hopkins Ion Channel Center
This is a sample that favours compounds with a hit; in the whole collection about 2.3% have one here.
ANO1 activ: mouse TMEM16A channel activation, primary screen. HEK293 TMEM16A/YFP-H148Q/I152L, iodide quench fluorescence; hits give low values. Q8BHY3. hit rate 0.3% among 340,000. B-score at 10 µM;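 active means fluorescence-ratio B-score plate-corrected deviation score at least 3 library SD below zero, with starting fluorescence score within 5 deviations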;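 further: channel opened by trigger with iodide after compound preincubation; score built on the fluorescence ratio of max minus min over baseline; more negative score means more quench and so TMEM16A activation or potentiation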
ANO1 block: mouse TMEM16A channel inhibition, primary screen | Q8BHY3 | HEK293 TMEM16A/YFP iodide influx fluorescence, ionomycin | normalized B-score (activity score, 25-100; higher = stronger inhibition) at 10 µM | hit rate 1.2% among 310,000 | AID 588511;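 active means ratio plate-corrected score three or more library SD toward inhibition, starting fluorescence score within five deviations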;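 further: score derived from kinetic fluorescence span divided by baseline fluorescence per well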
CHT PAM: human CHT allosteric activation | hit rate 0.49% among 310,000 | CHT-expressing cells, membrane potential dye, choline EC20; hits give high values; LV-AA mutant CHT in HEK293 cells | B-score at 10 µM;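 active means initial fluorescence not abnormally high and integrated response B-score, plate-corrected, over 3 SD above library mean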
Target sequence (Q9GZV3 whole entry, looked up): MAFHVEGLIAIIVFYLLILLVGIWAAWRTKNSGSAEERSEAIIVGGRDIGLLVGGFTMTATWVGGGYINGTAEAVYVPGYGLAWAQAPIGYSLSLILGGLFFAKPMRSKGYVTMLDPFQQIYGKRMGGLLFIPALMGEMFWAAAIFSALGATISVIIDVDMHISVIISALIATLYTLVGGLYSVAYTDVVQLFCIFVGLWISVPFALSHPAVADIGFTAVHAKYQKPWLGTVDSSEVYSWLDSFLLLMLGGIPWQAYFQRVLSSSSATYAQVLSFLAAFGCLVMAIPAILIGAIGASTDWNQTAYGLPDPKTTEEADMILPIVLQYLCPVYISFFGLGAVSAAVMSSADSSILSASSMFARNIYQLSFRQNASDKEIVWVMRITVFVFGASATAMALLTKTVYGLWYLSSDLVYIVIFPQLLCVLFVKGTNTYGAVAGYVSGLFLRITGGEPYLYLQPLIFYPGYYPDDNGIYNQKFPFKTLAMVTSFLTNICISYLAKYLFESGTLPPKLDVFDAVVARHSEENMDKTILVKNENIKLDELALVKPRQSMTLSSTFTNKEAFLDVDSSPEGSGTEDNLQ
CHT inh: inhibitors of human choline transporter CHT | CHT-expressing cells, membrane potential dye, choline response; hits give low values | B-score at 10 µM | hit rate 0.86% among 310,000;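 active means B-score over 3 SD under the library average, and starting fluorescence ratio not unusually high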;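 further: choline stimulus applied at its EC90 after an EC20 pre-addition; B-score computed on integrated fluorescence ratio after choline addition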
CHT act confirm: confirmation of human choline transporter (CHT) activators. activation, % at 10 µM. AID 504833. CHT-expressing cells, membrane potential dye fluorescence (FDSS); % of choline EC20–EC90 response window; HEK293 expressing CHT LV-AA mutant; choline added at its EC20. hit rate 91% among 2,500. shares compounds with CHT PAM;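 active means primary screen active, with duplicate mean activation above negative control mean plus 3 SD, cut at about 11% in these data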
HEK293 MP dye: activity in parental HEK293 cells lacking CHT. membrane potential dye fluorescence (FDSS); measured after EC20 choline addition. hit rate 62% among 2,500. shares compounds with CHT PAM. AID 623908. ratio readout change at 10 µM, hits read low;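 active means duplicate-averaged ratio beyond 3 SD from buffer wells, up or down, though filed actives are nearly all decreases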
Numbers stand for hits.

How did COc1ccc(CN2CCN(C(=O)c3ccccc3C(=O)c3ccccc3)CC2)cc1OC do in these assays?
ANO1 activ: inactive

What do the screens show for `CCN1CCN(c2nc3c(C)cccn3c(=O)c2/C=C(\C#N)C(=O)NCCOC)CC1`?
ANO1 activ: inactive; ANO1 block: inactive; CHT PAM: 8.68; CHT inh: inactive; CHT act confirm: 59.6; HEK293 MP dye: -62

How did FC(F)(F)c1cccc(-c2nnc(-c3ccccc3)c(N3CCOCC3)n2)c1 do in these assays?
ANO1 activ: inactive; ANO1 block: inactive; CHT PAM: inactive; CHT inh: inactive

What do the screens show for `COc1ccc(C(=O)Nc2nc(C)cc(C)n2)cc1[N+](=O)[O-]`?
ANO1 activ: inactive; ANO1 block: inactive; CHT PAM: inactive; CHT inh: inactive; CHT act confirm: 19; HEK293 MP dye: -39

Results for COc1ccc(C(=O)CN(CCC(=O)O)S(=O)(=O)c2ccc([N+](=O)[O-])cc2)cc1 ?
ANO1 activ: inactive; ANO1 block: inactive; CHT PAM: inactive; CHT inh: inactive

Results for COc1ccc(N2CCN(C(=O)C3CCCN(c4ncnc5c4nc4n5CCCCC4)C3)CC2)cc1 (stereo not given) ?
ANO1 activ: inactive; ANO1 block: inactive; CHT PAM: inactive; CHT inh: inactive

How did Cc1ccn2cc(C34CC5CC(CC(C5)C3)C4)nc2c1 do in these assays?
ANO1 activ: inactive; ANO1 block: inactive; CHT PAM: 8.9; CHT inh: inactive; CHT act confirm: 17; HEK293 MP dye: inactive

What do the screens show for `COC(=O)c1cnc(N)s1`?
ANO1 activ: inactive

What do the screens show for `N#Cc1c(N)oc(-c2ccco2)c1-c1ccco1`?
ANO1 activ: inactive; ANO1 block: inactive; CHT PAM: 8.2; CHT inh: inactive; CHT act confirm: 10; HEK293 MP dye: inactive

What do the screens show for `CN(Cc1nccs1)C(=O)c1cc(COc2cccc3cnccc23)on1`?
ANO1 activ: inactive; ANO1 block: inactive; CHT PAM: inactive; CHT inh: inactive

Results for CCOC(=O)C[C@H]1c2ccccc2S(=O)(=O)N1Cc1cccc(C(F)(F)F)c1 ?
ANO1 activ: inactive; ANO1 block: inactive; CHT PAM: inactive; CHT inh: inactive; CHT act confirm: 16.5; HEK293 MP dye: inactive

Results for COc1ccc(CNCCC(c2ccc(OC)cc2)c2ccccc2OC)cc1 (stereo not given) ?
ANO1 activ: inactive; ANO1 block: inactive; CHT PAM: 7.8; CHT inh: inactive; CHT act confirm: 17; HEK293 MP dye: inactive

What do the screens show for `COc1ccccc1N(CC(=O)NCCSCc1ccccc1)S(C)(=O)=O`?
ANO1 activ: inactive; ANO1 block: inactive; CHT PAM: inactive; CHT inh: inactive

How did Cn1nnc2c[n+](CC(=O)c3ccc(Cl)cc3)cc(Br)c21 do in these assays?
ANO1 activ: inactive; ANO1 block: inactive; CHT PAM: inactive; CHT inh: inactive; CHT act confirm: 59.1; HEK293 MP dye: -88.5

What do the screens show for `CCc1cc2c(CN3CCN(CCO)CC3)cc(=O)oc2cc1O`?
ANO1 activ: inactive; ANO1 block: inactive; CHT PAM: inactive; CHT inh: inactive; CHT act confirm: 37; HEK293 MP dye: -30

How did Cn1c(C(=O)NCCCN2CCc3ccccc3C2)cc2c(=O)n(C)c3ccccc3c21 do in these assays?
ANO1 activ: inactive; ANO1 block: inactive; CHT PAM: inactive; CHT inh: inactive; CHT act confirm: 25; HEK293 MP dye: -27

What do the screens show for `COc1ccc(-n2cc(-c3ccc(C)cc3)[n+]3c2SCC3)cc1`?
ANO1 activ: inactive; ANO1 block: inactive; CHT PAM: inactive; CHT inh: inactive

How did COc1ccc(CNCCC(c2ccc(F)cc2)c2ccc(OC)cc2)cc1 (stereo not given) do in these assays?
ANO1 activ: inactive; ANO1 block: inactive; CHT PAM: inactive; CHT inh: inactive; CHT act confirm: inactive; HEK293 MP dye: inactive

How did O=C(Cn1c(NCCCCl)nc2ccccc21)c1ccccc1 do in these assays?
ANO1 activ: inactive

Results for O=[N+]([O-])c1ccc(CSc2nnc(Cc3ccccc3)n2-c2ccc(F)cc2)cc1 ?
ANO1 activ: inactive; ANO1 block: inactive; CHT PAM: inactive; CHT inh: inactive; CHT act confirm: 21; HEK293 MP dye: inactive

What do the screens show for `CNc1ccc(C(=O)OCC(=O)NCc2ccc3c(c2)OCO3)cc1[N+](=O)[O-]`?
ANO1 activ: inactive

What do the screens show for `COc1ccc(CN2C(=O)[C@@H]3C(c4ccccc4Cl)=NO[C@@H]3C2=O)cc1`?
ANO1 activ: inactive; ANO1 block: inactive; CHT PAM: inactive; CHT inh: inactive; CHT act confirm: 17.4; HEK293 MP dye: inactive

How did CC(C)N1C(=O)c2ccccc2C1C(=O)NC1CCCCCC1 (stereo not given) do in these assays?
ANO1 activ: inactive; ANO1 block: inactive; CHT PAM: inactive; CHT inh: inactive

Results for O=S(=O)(c1ccc2c(c1)CCC2)N1CCNCC1 ?
ANO1 activ: inactive

Results for COCCCNC(=O)/C(C#N)=C/c1c(N2CCN(C)CC2)nc2c(C)cccn2c1=O ?
ANO1 activ: inactive; ANO1 block: inactive; CHT PAM: 6.86; CHT inh: inactive; CHT act confirm: 52.1; HEK293 MP dye: -56

What do the screens show for `COc1ccc(NC(=O)c2oc3ccccc3c2C)cn1`?
ANO1 activ: inactive; ANO1 block: inactive; CHT PAM: inactive; CHT inh: inactive

What do the screens show for `Cc1cc(NCCCN2CCOCC2)n2nc(C)c(-c3ccc(F)cc3)c2n1`?
ANO1 activ: inactive; ANO1 block: inactive; CHT PAM: inactive; CHT inh: inactive; CHT act confirm: 52; HEK293 MP dye: -65

How did COc1ccc(CNC(=O)CN(C)S(=O)(=O)c2ccc3c(c2)c(=O)n(C)c(=O)n3C)cc1 do in these assays?
ANO1 activ: inactive; ANO1 block: inactive; CHT PAM: inactive; CHT inh: inactive

What do the screens show for `Cn1c(SCC(=O)NCC2CCCO2)ncc(C(=O)Nc2ccc(Cl)cc2)c1=O` (stereo not given)?
ANO1 activ: inactive; ANO1 block: inactive; CHT PAM: inactive; CHT inh: inactive

How did Cc1cccn2cc(CNc3ccccc3)nc12 do in these assays?
ANO1 activ: inactive; ANO1 block: inactive; CHT PAM: inactive; CHT inh: inactive; CHT act confirm: 31.1; HEK293 MP dye: -26.5

What do the screens show for `N#Cc1ccc(C(=O)Nc2nnc(-c3cccs3)o2)cc1`?
ANO1 activ: inactive; ANO1 block: inactive; CHT PAM: inactive; CHT inh: inactive

Results for CCCC[C@@H]1C[C@H]1[C@@H](NC(=O)c1cccs1)c1ccc(C(F)(F)F)cc1 ?
ANO1 block: inactive; CHT PAM: inactive; CHT inh: inactive

What do the screens show for `CCC1C(=O)N(c2nc(C)cc(C)n2)N=C1C` (stereo not given)?
ANO1 activ: inactive; ANO1 block: inactive; CHT PAM: inactive; CHT inh: inactive

Results for Cc1cc(=O)[nH]c(SCC(=O)Nc2ccnc3ccccc23)n1 ?
ANO1 activ: inactive; ANO1 block: inactive; CHT PAM: inactive; CHT inh: inactive; CHT act confirm: 31.4; HEK293 MP dye: -51

How did O=C(NC1CCN(c2ncccn2)CC1)c1ccccc1Cl do in these assays?
ANO1 activ: inactive; ANO1 block: inactive; CHT PAM: inactive; CHT inh: inactive
